# Measured values as given in PubChem BioAssay.
# Some of the results follow. Active and inactive are the calls of the source. Unless noted, how the calls were made is not given here.
# Legend:
# [1] = fluorescence interference of Apaf-1 inhibitor hits, dose response, artefact control for Apaf-1 inhibitor project (AID 588538); conditions: fluorescence interference counterscreen, Apaf-1 assay format
# [2] = HIF-2a reporter inhibitor retest, confirmation, luminescence, 786-0 RCC cells (AID 651580;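 active means mean inhibition across four replicates of at least 40 percent at the single tested concentration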); conditions: HIF-2a luciferase reporter luminescence, overnight, at 18.8 µM, stronger effect = higher value
# [3] = HIF-1a luciferase reporter signal reduction – MiaPaCa-2 cells, single concentration, counter-screen for HIF-2a inhibitor project, confirmation (AID 651589;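 active means mean inhibition of the reporter signal across four replicates at the single tested dose of 50% or more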); conditions: MiaPaCa-2 HIF-1a luciferase reporter, desferoxamine, overnight; at 18.8 µM; stronger effect = higher value
# [4] = Peg3 promoter reporter inhibitors, retest, confirmation, cell-based, HeLa, luciferase reporter, single concentration (AID 602417;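 active means at 20 µM dose, 40% or more inhibition averaged across four replicates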); conditions: HeLa PEG-Prom luciferase reporter, luminescence, overnight; at 20 µM; stronger effect = higher value
# PEG-3 [5] = target: PEG-3 (UniProt Q6IN02); test: Peg3 promoter luciferase inhibitors, potency, dose response, cell-based, HeLa, CREF/GAPDH counter-screen panel (AID 624167); conditions: CREF/GAPDH counter-screens; HeLa PEG-Prom luciferase reporter, overnight, run 1, dose range 1, at 100 µM (top of the series) unless noted
# Sequence of PEG-3 (Q6IN02 whole entry, looked up): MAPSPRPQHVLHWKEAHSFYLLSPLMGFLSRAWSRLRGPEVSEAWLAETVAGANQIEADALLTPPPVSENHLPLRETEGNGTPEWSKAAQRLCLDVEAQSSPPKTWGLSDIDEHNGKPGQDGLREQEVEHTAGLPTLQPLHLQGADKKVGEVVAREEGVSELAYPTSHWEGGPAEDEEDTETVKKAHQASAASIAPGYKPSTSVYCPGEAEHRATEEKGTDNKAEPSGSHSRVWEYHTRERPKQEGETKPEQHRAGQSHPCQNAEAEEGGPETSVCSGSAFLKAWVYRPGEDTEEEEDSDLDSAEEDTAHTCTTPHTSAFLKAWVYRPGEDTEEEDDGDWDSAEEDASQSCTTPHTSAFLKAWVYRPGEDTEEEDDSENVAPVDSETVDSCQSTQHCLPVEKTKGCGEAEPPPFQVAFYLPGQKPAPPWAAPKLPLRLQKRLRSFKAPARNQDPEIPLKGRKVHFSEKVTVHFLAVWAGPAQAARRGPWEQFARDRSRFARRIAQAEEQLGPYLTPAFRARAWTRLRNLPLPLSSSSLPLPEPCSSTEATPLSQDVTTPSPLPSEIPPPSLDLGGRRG
# PEG-3 [6] = target: PEG-3 (UniProt Q6IN02); test: as above; conditions: CREF/GAPDH counter-screens; HeLa PEG-Prom luciferase reporter, overnight, run 2, dose range 1, at 100 µM (top of the series) unless noted
# [7] = target: Tumor necrosis factor receptor superfamily member 10B (Homo sapiens) (UniProt O14763); test: caspase-8 TRAIL sensitization, hit retest, confirmation, cell-based, NB7+caspase-8, with/without TRAIL, luminescence panel (AID 651596; in the data active means activity above about 50%); conditions: NB7 neuroblastoma + caspase-8, TRAIL sensitization, luminescence viability, with TRAIL, mean of runs, at 10 µM, stronger effect = higher value
# Sequence of Tumor necrosis factor receptor superfamily member 10B (Homo sapiens) (O14763 whole entry, looked up): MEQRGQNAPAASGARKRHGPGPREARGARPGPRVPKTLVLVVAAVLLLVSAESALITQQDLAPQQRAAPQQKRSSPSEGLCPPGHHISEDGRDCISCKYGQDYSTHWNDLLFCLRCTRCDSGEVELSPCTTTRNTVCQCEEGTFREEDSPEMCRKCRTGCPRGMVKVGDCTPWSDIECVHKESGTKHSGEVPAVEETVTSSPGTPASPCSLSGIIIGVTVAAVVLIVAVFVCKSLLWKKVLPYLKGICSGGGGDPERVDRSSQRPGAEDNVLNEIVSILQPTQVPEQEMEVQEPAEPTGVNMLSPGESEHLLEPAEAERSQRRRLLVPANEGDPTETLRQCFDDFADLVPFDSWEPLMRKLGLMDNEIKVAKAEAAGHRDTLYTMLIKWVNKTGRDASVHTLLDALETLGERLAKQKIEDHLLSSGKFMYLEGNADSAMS
# [8] = as above; conditions: NB7 neuroblastoma + caspase-8, without TRAIL, luminescence viability, without TRAIL, mean of runs, at 10 µM
# [9] = inhibition of Brca1/Bard1 split-luciferase complementation, confirmation, counter-screen for Mdm2/MdmX interaction inhibitor project, luminescence, single concentration (AID 504668); conditions: Brca1/Bard1 bimolecular luciferase complementation counterscreen, at 8 µM, stronger effect = higher value
# Rat fibroblasts (CREF) [10] = test: Peg3 promoter luciferase inhibitors, potency, dose response, cell-based, HeLa, CREF/GAPDH counter-screen panel (AID 624167); conditions: CREF/GAPDH counter-screens; run 1, dose range 1, at 100 µM (top of the series)
# Rat fibroblasts (CREF) [11] = test: as above; conditions: CREF/GAPDH counter-screens; run 2, dose range 1, at 100 µM (top of the series)
# [12] = inhibitors of PAF-induced NF-kB signaling, retest, confirmation, cell-based, GFP fluorescence, single concentration (AID 602472; in the data active means inhibition above about 40%;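 further: stimulus PAF is a Pseudomonas aeruginosa filtrate and not platelet activating factor; plate controls were DMSO wells with stimulus for no effect and unstimulated DMSO wells for full effect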); conditions: KKLEB CF airway cells, overnight, at 5 µM, stronger effect = higher value
# [13] = inhibitors of PAF-induced NFkB signaling in CF airway cells, dose response, cell-based, uHTS hits, panel, cytotoxicity readout (AID 624344); conditions: CF bronchial epithelial cells, PAF-induced NFkB reporter inhibition, with PAF, run 1; at 79 µM (top of the series) unless noted
# [14] = as above; conditions: CF bronchial epithelial cells, PAF-induced NFkB reporter inhibition, with PAF, run 2; at 79 µM (top of the series) unless noted
smiles,measurement,setting,value
COCCNC(=O)Nc1ccc2nc(-c3ccco3)c(-c3ccco3)nc2c1,IC50,[1],> 100 µM (inactive)
same,inhibition,[2],-38.7% (inactive)
same,inhibition,[3],8.69% (inactive)
COc1ccc(S(=O)(=O)/N=C2\C=C(NS(=O)(=O)c3ccccc3)C(=O)c3ccccc32)cc1,IC50,[1],> 100 µM (inactive)
CCn1cc(CN2CCC(C(=O)Nc3cccc(-c4cccc(Cl)c4)c3)CC2)c(C)n1,inhibition,[4],95.8% (active)
same,inhibition,PEG-3 [5],98.4%
same,inhibition,PEG-3 [6],101%
CN1CCN(CCCNC(=O)c2ccc(/C=C3\Oc4ccccc4N(Cc4ccc(Cl)cc4)C3=O)cc2)CC1,inhibition,[2],-0.07% (inactive)
same,inhibition,[3],106% (active)
same,activity,[7],41.5%
same,activity,[8],75%
O=C1c2ccccc2S(=O)(=O)N1Cc1nc2ccccc2s1,inhibition,[9],32.9% (active)
same,inhibition,PEG-3 [5],101%
same,inhibition,PEG-3 [6],83.4%
CNC[C@H](CC1CCCCC1)NC[C@H](NCCC1CCCC1)[C@H](C)O,inhibition,[9],30.2% (active)
same,inhibition,[4],97.4% (active)
same,inhibition,PEG-3 [5],102%
same,inhibition,PEG-3 [6],99.9%
CCOc1ccc(C(=O)O/N=C(\N)c2ccccn2)cc1,inhibition,[9],33% (active)
same,inhibition,PEG-3 [5],98%
same,inhibition,PEG-3 [6],98.8%
same,inhibition,Rat fibroblasts (CREF) [10],97.8%
same,inhibition,Rat fibroblasts (CREF) [11],98.6%
Cc1cc(C(=O)COC(=O)C2=COCCO2)c(C)n1-c1ccccc1,inhibition,[9],31.6% (active)
same,inhibition,PEG-3 [5],101%
same,inhibition,PEG-3 [6],101%
Cc1ccc(C(=O)N/N=C/c2c(O)ccc3ccccc23)cn1,inhibition,[9],26.6% (active)
Cc1cccc(C(=O)NC(C(=O)Nc2nc(-c3ccccn3)cs2)C(C)C)c1 (stereo unspecified),inhibition,[9],30.7% (active)
Cc1ccc2occ(/C=N/NC(=O)c3ccccc3C)c(=O)c2c1,inhibition,[9],34.4% (active)
same,inhibition,[12],94.8% (active)
same,inhibition,[13],102%
same,inhibition,[14],110%
COc1ccccc1C(=O)Nc1nc2ccccc2s1,inhibition,[9],31.7% (active)
same,inhibition,PEG-3 [5],101%
same,inhibition,PEG-3 [6],98%
same,inhibition,Rat fibroblasts (CREF) [10],100%
same,inhibition,Rat fibroblasts (CREF) [11],99.5%
COc1cc(/C=C/c2ccc3cccc(O)c3n2)c(Br)cc1O,inhibition,[9],29.2% (active)
same,inhibition,PEG-3 [5],99.5%
same,inhibition,PEG-3 [6],96.1%
Cc1cc(C)c2nc(NNC(=O)c3ccc(S(=O)(=O)N4CC(C)CC(C)C4)cc3)sc2c1 (stereo unspecified),inhibition,[9],23.2% (active)
same,inhibition,PEG-3 [5],99.5%
same,inhibition,PEG-3 [6],101%
same,inhibition,Rat fibroblasts (CREF) [10],92.9%
same,inhibition,Rat fibroblasts (CREF) [11],95.6%
O=C(N/N=C\c1c(O)ccc2ccccc12)c1ccc(Cn2cccn2)o1,inhibition,[9],24.8% (active)
same,inhibition,PEG-3 [5],84.9%
same,inhibition,PEG-3 [6],75.1%
same,inhibition,Rat fibroblasts (CREF) [10],51.2%
same,inhibition,Rat fibroblasts (CREF) [11],41.5%
CCN1C(=O)C(=Cc2cccc(OC)c2Oc2ccc([N+](=O)[O-])cc2[N+](=O)[O-])SC1=S,inhibition,[9],27.9% (active)
same,inhibition,PEG-3 [5],21.1%
same,inhibition,PEG-3 [6],46.1%
CC(C)(c1ccccc1)c1ccc(OCC(O)CNC2CCN(Cc3ccccc3)CC2)cc1 (stereo unspecified),inhibition,[9],35.2% (active)
same,inhibition,PEG-3 [5],102%
same,inhibition,PEG-3 [6],98.9%
C=CCn1c(COc2ccccc2)nnc1SC(C)C(=O)N/N=C/c1cc(Cl)ccc1O (stereo unspecified),inhibition,[9],30.6% (active)
same,inhibition,PEG-3 [5],64%
same,inhibition,PEG-3 [6],86%
same,inhibition,Rat fibroblasts (CREF) [10],37.9%
same,inhibition,Rat fibroblasts (CREF) [11],43.9%
O=C1/C(=C\c2cccc(O)c2O)SC(=S)N1Cc1ccccc1,inhibition,[9],34.2% (active)
same,inhibition,PEG-3 [5],99.6%
same,inhibition,PEG-3 [6],101%
CCN1CCN(C(c2ccc(C(F)(F)F)cc2)c2ccc3cccnc3c2O)CC1 (stereo unspecified),inhibition,[9],31.2% (active)
same,inhibition,PEG-3 [5],101%
same,inhibition,PEG-3 [6],99.4%
Cc1ccc(C(=O)Nc2cc3ccccc3oc2=O)cc1,inhibition,[9],31.8% (active)
same,inhibition,PEG-3 [5],84.5%
same,inhibition,PEG-3 [6],78.7%
same,inhibition,Rat fibroblasts (CREF) [10],84.6%
same,inhibition,Rat fibroblasts (CREF) [11],87.1%
COc1ccc(-c2cn[nH]c2-c2ccc(OC)cc2)cc1,inhibition,[9],35.1% (active)
same,inhibition,[12],69.3% (active)
same,inhibition,[13],104%
same,inhibition,[14],104%
CC(C)(C)c1ccc(Cn2c(=O)cnc3ccccc32)cc1,inhibition,[9],25.9% (active)
same,inhibition,PEG-3 [5],100%
same,inhibition,PEG-3 [6],100%
same,inhibition,Rat fibroblasts (CREF) [10],98.2%
same,inhibition,Rat fibroblasts (CREF) [11],84.5%
CCN(CC)c1ccc2nc3ccc(N)cc3[n+](-c3ccccc3)c2c1,inhibition,[9],23.6% (active)
same,inhibition,PEG-3 [5],101%
same,inhibition,PEG-3 [6],102%
C=C(C)Cn1c(SCC(=O)N/N=C/c2c(O)ccc3ccccc23)nc2ccccc2c1=O,inhibition,[9],31.4% (active)
same,inhibition,PEG-3 [5],54.6%
same,inhibition,PEG-3 [6],7.84%
COc1cccc2sc(N(CCCN(C)C)C(=O)C(c3ccccc3)c3ccccc3)nc12,inhibition,[9],24.8% (active)
same,inhibition,[4],99.6% (active)
same,inhibition,PEG-3 [5],102%
same,inhibition,PEG-3 [6],95.1%
